# Activity calls are given as the source filed them.
# What was measured:
# [1] = tested on: Plasmodium falciparum Sir2 (PF13_0152, Sir2A); experiment: Plasmodium falciparum Sir2A binding compounds – biochemical, small-molecule microarray, 635 nm fluorescence, primary screen (AID 1098); details: fluorescence 635 nm, higher = more signal;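 note: score merges spot fluorescence intensity with its signal-to-noise ratio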
# [2] = probe aDKK1 binding to arrayed compounds – biochemical, biotinylated probe, 635/667 nm fluorescence, primary screen (AID 1099); details: small-molecule microarray, higher = more signal;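 note: score merges 667nm spot fluorescence with signal to noise across triplicate slides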
# [3] = probe aCHRDL2 binding to arrayed compounds – biochemical, biotinylated probe, 635/667 nm fluorescence, primary screen (AID 1100); details: small-molecule microarray, higher = more signal
# [4] = change in splice reporter luminescence, either direction, cell-based, HEK293, spliceosome inhibition project, primary screen (AID 1101); details: HEK293 splicing luciferase reporter, 24 h, higher = more signal, called active from +8 up or from −8 down;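 note: HEK293 cells carrying a splicing-competent luciferase reporter gene; test concentration not given here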
# [5] = biological target: Fibroblast growth factor 10 (Homo sapiens) (UniProt O15520); experiment: compounds binding fibroblast growth factor 10 – biochemical, small-molecule microarray, 635 nm fluorescence, primary screen (AID 1102); details: FGF10 binding, fluorescence 635 nm, higher = more signal
# [6] = tested on: glycogen synthase kinase-3 (GSK3A per assay name; protocol says GSK3B); experiment: compounds binding glycogen synthase kinase-3 – biochemical, small-molecule microarray, 635 nm fluorescence, GSK3A, primary screen (AID 1103); details: fluorescence 635 nm, higher = more signal; note: the record names both GSK3A and GSK3B
# [7] = biological target: Epidermal growth factor receptor (Homo sapiens) (UniProt P00533); experiment: compounds binding epidermal growth factor receptor – biochemical, small-molecule microarray, 635 nm fluorescence, primary screen (AID 1104); details: EGFR binding, higher = more signal;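 note: score merges 667 nm emission intensity with spot signal to noise over triplicate slides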
# [8] = biological target: Follistatin-related protein 3 (Homo sapiens) (UniProt O95633); experiment: compounds binding follistatin-related protein 3 – biochemical, small-molecule microarray, 635 nm fluorescence, primary screen (AID 1105); details: FSTL3 binding, higher = more signal;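 note: score merges emission near 667 nm and signal to noise per printed spot across three slides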
# [9] = biological target: Dickkopf-related protein 1 (Homo sapiens) (UniProt O94907); experiment: small molecules binding DKK1 protein – biochemical, small-molecule microarray, 635 nm fluorescence scan, primary screen (AID 1106); details: higher = more signal;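 note: score merges emission near 667 nm with signal to noise over three replicate slides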
# [10] = tested on: Inhibin beta A chain (activin A); experiment: small molecules binding activin A – biochemical, small-molecule microarray, 635 nm fluorescence scan, primary screen (AID 1107); details: INHBA, higher = more signal;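 note: mouse activin A protein probed at 4.33 µg/mL on printed slides; score merges bound-protein fluorescence near 667 nm with spot signal-to-noise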
# [11] = tested on: Human papillomavirus type 1a protein E7 (residues 44-93); experiment: small molecules binding HPV E7 44-93 – biochemical, small-molecule microarray, residues 44-93, 635 nm fluorescence, primary screen (AID 1108); details: fluorescence 635 nm, higher = more signal;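 note: E7 fragment applied at 1 µg/mL in TBST for 1 h at 4 C; score combines spot fluorescence with its signal to noise ratio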
# [12] = hepatitis C replication reporter changes, two-sided – Huh7 cells, luciferase reporter, HCV replication inhibitor project, primary screen (AID 1109); details: Huh7 HCV replicon luciferase reporter, 48 h; higher = more signal;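 note: huh7 hepatoma cells harbouring a luciferase neomycin HCV replicon reporter; luciferase luminescence as measure of HCV replicon replication; test concentration not given here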
# [13] = biological target: Left-right determination factor 2 (Homo sapiens) (UniProt O00292); experiment: small molecules binding LEFTY2 protein – biochemical, small-molecule microarray, 635 nm fluorescence scan, primary screen (AID 1110); details: higher = more signal
# [14] = biological target: Calmodulin-1 (Homo sapiens) (UniProt P0DP23); experiment: small molecules binding calmodulin-1 with EGTA – biochemical, small-molecule microarray, Cy5-labelled CALM1, profiling panel (AID 1111); details: Cy5-CALM1 binding fluorescence, higher = more signal;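 note: labelled calmodulin applied in Tris saline Tween buffer holding calcium plus EGTA and DTT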
# [15] = biological target: Calmodulin-1 (Homo sapiens) (UniProt P0DP23); experiment: small molecules binding Ca-loaded calmodulin-1 – biochemical, small-molecule microarray, Cy5-labelled CALM1, plus calcium, artefact control for SMM control-protein annotation, profiling panel (AID 1112); details: Cy5-CALM1 binding fluorescence, higher = more signal;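 note: score merges spot fluorescence with signal to noise from triplicate slides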
# [16] = probe aWnt5a binding to arrayed compounds – biochemical, biotinylated probe, 635/667 nm fluorescence, primary screen (AID 1113); details: small-molecule microarray, higher = more signal;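 note: score merges 667 nm fluorescence intensity with signal-to-noise per printed feature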
# [17] = probe aShh binding to arrayed compounds – biochemical, biotinylated probe, 635/667 nm fluorescence, primary screen (AID 1114); details: small-molecule microarray, higher = more signal;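 note: probe is biotin-labelled aShh protein from a stem cell growth factor screen; measures binding of labelled protein to compounds printed on the slide; score merges feature fluorescence at 667 nm with signal-to-noise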
# [18] = probe aNog binding to arrayed compounds – biochemical, biotinylated probe, 635/667 nm fluorescence, primary screen (AID 1115); details: small-molecule microarray, higher = more signal;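 note: probe is biotinylated aNog protein used at 0.15 µg/mL for 1 h at 4 C; z-score combines 667 nm fluorescence of each spot with its signal to noise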
# [19] = biological target: Torsin-1A-interacting protein 1 (Homo sapiens) (UniProt Q5JTV8); experiment: compound microarray binding of lysate hLAP1 – cell lysate, small-molecule microarray, COS7 lysate, 635/667 nm fluorescence, primary screen (AID 1116); details: 635 nm fluorescence, higher = more signal
# [20] = biological target: Alpha-bungarotoxin (Bungarus multicinctus) (UniProt P60615); experiment: compounds binding labelled alpha-BTX control protein – biochemical, small-molecule microarray, Alexa647 label, 635/667 nm fluorescence, artefact control for SMM control protein annotation, profiling panel (AID 1117); details: alpha-BTX-A647 binding fluorescence, higher = more signal
# Sequence of Alpha-bungarotoxin (Bungarus multicinctus) (P60615 whole entry, looked up): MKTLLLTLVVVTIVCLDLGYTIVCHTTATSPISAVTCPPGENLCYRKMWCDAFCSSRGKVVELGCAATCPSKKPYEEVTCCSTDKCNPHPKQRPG
# Sequence of Follistatin-related protein 3 (Homo sapiens) (O95633 whole entry, looked up): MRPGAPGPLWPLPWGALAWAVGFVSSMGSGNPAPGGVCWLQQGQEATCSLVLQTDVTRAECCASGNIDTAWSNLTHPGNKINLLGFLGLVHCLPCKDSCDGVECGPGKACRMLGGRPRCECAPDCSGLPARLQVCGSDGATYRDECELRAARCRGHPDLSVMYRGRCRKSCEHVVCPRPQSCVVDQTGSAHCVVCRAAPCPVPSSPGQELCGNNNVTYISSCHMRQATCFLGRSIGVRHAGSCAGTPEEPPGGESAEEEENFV
# Sequence of Fibroblast growth factor 10 (Homo sapiens) (O15520 whole entry, looked up): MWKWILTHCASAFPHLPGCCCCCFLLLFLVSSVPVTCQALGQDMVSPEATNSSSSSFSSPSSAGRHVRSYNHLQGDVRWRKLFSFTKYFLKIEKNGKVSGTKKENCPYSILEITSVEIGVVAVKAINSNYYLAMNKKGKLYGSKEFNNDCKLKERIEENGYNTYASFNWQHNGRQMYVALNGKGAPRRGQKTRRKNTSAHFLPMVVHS
# Sequence of Left-right determination factor 2 (Homo sapiens) (O00292 whole entry, looked up): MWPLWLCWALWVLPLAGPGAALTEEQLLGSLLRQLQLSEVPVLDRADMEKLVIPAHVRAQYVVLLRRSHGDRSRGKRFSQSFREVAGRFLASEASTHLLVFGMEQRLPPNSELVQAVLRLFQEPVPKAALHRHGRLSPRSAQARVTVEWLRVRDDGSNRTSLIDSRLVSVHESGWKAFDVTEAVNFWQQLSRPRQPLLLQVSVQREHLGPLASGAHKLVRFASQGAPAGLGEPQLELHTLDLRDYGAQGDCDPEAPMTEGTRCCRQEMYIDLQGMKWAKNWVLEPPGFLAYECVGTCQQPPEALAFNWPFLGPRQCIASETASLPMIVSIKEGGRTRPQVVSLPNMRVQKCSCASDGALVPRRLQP
# Sequence of Torsin-1A-interacting protein 1 (Homo sapiens) (Q5JTV8 whole entry, looked up): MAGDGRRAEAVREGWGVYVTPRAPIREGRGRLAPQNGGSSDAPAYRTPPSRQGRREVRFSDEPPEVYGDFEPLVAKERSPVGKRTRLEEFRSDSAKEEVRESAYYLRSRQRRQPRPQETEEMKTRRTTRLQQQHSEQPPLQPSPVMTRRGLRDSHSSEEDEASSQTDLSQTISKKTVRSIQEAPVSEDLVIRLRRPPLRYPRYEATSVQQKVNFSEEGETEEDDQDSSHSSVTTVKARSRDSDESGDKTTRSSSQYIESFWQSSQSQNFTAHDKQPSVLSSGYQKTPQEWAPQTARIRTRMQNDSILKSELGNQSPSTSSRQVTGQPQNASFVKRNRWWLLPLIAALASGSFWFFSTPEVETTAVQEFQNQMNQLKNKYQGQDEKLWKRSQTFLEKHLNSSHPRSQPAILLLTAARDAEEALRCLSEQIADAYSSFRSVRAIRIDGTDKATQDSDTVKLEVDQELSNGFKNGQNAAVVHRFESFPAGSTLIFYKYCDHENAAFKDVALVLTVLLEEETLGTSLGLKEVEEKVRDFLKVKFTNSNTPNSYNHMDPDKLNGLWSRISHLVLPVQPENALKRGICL
# Sequence of Dickkopf-related protein 1 (Homo sapiens) (O94907 whole entry, looked up): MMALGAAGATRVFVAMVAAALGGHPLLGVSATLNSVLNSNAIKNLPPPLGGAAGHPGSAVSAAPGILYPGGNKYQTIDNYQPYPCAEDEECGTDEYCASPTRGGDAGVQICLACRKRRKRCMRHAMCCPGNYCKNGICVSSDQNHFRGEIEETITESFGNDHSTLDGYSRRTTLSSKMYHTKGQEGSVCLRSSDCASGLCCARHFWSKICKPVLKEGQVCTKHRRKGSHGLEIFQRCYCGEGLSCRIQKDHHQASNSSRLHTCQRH
# Sequence of Epidermal growth factor receptor (Homo sapiens) (P00533 whole entry, looked up): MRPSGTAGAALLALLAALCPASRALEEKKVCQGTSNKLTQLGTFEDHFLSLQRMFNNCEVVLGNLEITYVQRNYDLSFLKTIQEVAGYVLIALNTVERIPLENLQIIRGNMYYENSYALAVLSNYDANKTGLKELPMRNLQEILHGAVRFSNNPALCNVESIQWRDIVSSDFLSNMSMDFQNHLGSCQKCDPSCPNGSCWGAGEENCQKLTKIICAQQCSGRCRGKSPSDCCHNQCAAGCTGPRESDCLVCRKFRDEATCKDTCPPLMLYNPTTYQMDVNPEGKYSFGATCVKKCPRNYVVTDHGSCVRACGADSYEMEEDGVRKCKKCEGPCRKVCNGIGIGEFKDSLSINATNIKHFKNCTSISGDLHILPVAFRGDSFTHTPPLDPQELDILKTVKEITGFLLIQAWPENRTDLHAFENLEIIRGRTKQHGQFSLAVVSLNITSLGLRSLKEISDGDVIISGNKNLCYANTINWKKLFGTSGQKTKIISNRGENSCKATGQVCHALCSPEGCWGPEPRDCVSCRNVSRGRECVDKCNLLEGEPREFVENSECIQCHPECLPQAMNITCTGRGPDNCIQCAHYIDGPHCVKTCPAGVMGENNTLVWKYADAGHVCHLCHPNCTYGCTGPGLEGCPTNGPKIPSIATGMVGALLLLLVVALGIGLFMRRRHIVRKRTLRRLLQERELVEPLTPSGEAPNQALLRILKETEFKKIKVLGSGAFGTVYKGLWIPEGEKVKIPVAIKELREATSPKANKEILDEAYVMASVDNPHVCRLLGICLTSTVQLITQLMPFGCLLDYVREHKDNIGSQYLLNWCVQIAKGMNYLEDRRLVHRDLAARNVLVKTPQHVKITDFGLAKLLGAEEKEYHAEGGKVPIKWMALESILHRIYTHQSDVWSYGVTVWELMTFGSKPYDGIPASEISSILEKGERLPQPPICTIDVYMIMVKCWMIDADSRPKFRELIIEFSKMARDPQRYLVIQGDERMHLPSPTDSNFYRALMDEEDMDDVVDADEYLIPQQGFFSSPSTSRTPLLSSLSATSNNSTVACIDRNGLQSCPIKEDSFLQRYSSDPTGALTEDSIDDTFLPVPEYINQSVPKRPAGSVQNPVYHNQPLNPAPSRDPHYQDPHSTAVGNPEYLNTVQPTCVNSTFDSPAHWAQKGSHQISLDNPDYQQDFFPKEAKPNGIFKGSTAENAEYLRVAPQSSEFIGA
SMILES,composite z-score [1],composite z-score [2],composite z-score [3],z-score [4],composite z-score [5],composite z-score [6],composite z-score [7],composite z-score [8],composite z-score [9],composite z-score [10],composite z-score [11],z-score [12],composite z-score [13],composite z-score [14],composite z-score [15],composite z-score [16],composite z-score [17],composite z-score [18],composite z-score [19],composite z-score [20]
C=Cc1ccc([C@H]2N[C@H](C(=O)O)CC[C@@H]2C)cc1,-0.642,0.178,0.02,0.0747 (inactive),0.741,-0.88,0.14,0.505,0.723,0.363,-1.08,-1.09,0.712,-0.478,0.222,-0.105,-0.0553,-0.147,-0.0037,-0.112
O=C1C=C[C@@H](O)[C@@H]2[C@@H]3C(=O)N(C[C@@H]4CCCO4)C(=O)[C@@H]3CC[C@@H]12,0.27,-0.0602,-0.454,0.186 (inactive),0.513,0.496,0.645,0.591,1.17,0.451,0.0168,-0.848,0.449,-0.202,-0.78,-0.124,0.111,-0.176,0.206,0.33
CCOC(=O)[C@H](CC(C)C)NC(=O)CCC1CC(OC(=O)NCCc2ccc(F)cc2)CC2(CCCC(COC(=O)NCC3CCCCC3)O2)O1 (stereo not given in full),0.0149,-0.227,-0.283,-0.152 (inactive),0.953,0.293,0.432,0.8,0.479,-0.174,0.723,-1.11,0.351,0.255,-0.622,-0.19,-0.0362,-0.45,0.627,0.596
CCOC(=O)[C@H](Cc1ccccc1)NC(=O)CCC1CC(OC(=O)NCCc2ccc(F)cc2)CC2(CCCC(COC(=O)NCCc3ccccc3OC)O2)O1 (stereo not given in full),1.14,-0.275,-0.556,-0.0644 (inactive),1.06,1.28,0.42,0.857,0.782,-0.314,1.37,-1.19,0.515,0.63,-0.403,-0.0236,0.0278,-0.285,0.705,0.473
CCOC(=O)[C@H](CC(C)C)NC(=O)CCC1CC(OC(=O)NCc2cccc3ccccc23)CC2(CCCC(COC(=O)NCCCN3CCCC3=O)O2)O1 (stereo not given in full),0.389,-0.171,-0.38,-0.406 (inactive),0.408,0.819,0.384,0.787,0.583,0.0612,1.15,-1.12,0.446,0.446,-0.385,-0.194,-0.206,-0.467,0.196,0.754
C[C@@H](ON=C1[C@H]2CCn3c(=O)n(-c4ccccc4)c(=O)n3[C@H]2[C@H](O)[C@@H]2O[C@H]12)c1cn([C@@H]2COC[C@H]2O)nn1,0.507,-0.235,-0.511,0.413 (inactive),0.31,0.555,0.702,0.51,0.446,0.0788,0.361,-2.38,0.698,-0.287,-0.568,-0.119,0.0611,0.139,0.07,0.237
CCOC(=O)[C@H](Cc1ccccc1)NC(=O)CCC1CC(OC(=O)NCc2ccc3c(c2)OCO3)CC2(CCCC(COC(=O)NCCC(C)C)O2)O1 (stereo not given in full),1.21,-0.197,-0.287,0.0184 (inactive),1.12,0.18,-0.0617,0.743,0.415,0.367,1.38,-1.01,0.619,0.487,-0.252,0.0704,0.0639,-0.19,0.0293,0.434
CC(C)=CCCC(C)=CCON=C1C[C@@H](O)[C@@H](O)[C@@H]2[C@@H]3C(=O)N(Cc4ccccc4)C(=O)[C@@H]3CC[C@H]12,0.639,-0.21,-0.659,-1.83 (inactive),0.932,1.12,0.611,1.14,-0.523,1.11,0.759,-2.74,0.985,0.0703,-0.985,-0.164,-0.2,-0.0223,0.577,0.121
CO[C@H]1COC(=O)CC=C[C@@H](C)[C@H](NS(=O)(=O)c2ccc(C)cc2)COC(=O)CCC[C@@H]1C,0.684,-0.233,-0.689,-0.679 (inactive),0.366,0.22,0.484,1.04,1.53,0.9,0.106,-2.24,0.8,-0.789,-1.3,-0.154,-0.188,-0.321,0.784,0.493
C[C@H](ON=C1[C@H]2CCn3c(=O)n(-c4ccccc4)c(=O)n3[C@H]2[C@H](O)[C@@H]2O[C@H]12)c1cn([C@H](CO)Cc2ccccc2)nn1,-0.0041,-0.15,-0.519,-0.421 (inactive),0.513,0.266,0.377,0.659,0.559,0.437,0.345,-2.91,0.605,1.15,-0.444,-0.0179,-0.195,0.0637,-0.168,0.104
O=C1C[C@@H](O)[C@@H](O)[C@@H]2[C@@H]3C(=O)N(Cc4ccccc4)C(=O)[C@@H]3CC[C@@H]12,0.463,-0.222,-0.47,0.859 (inactive),0.807,0.863,0.506,0.888,0.59,0.11,0.467,-0.76,0.474,-0.0573,-0.761,-0.195,0.0684,-0.0784,0.442,0.101
